Only some compounds are listed: those with a hit (about 19% of all), similar ones and a draw of the others.
TDP1 cell noCPT: qHTS for Inhibitors of human tyrosyl-DNA phosphodiesterase 1 (TDP1): qHTS in cells in absence of CPT | DT40 Tdp1-/- hTDP1 cells, no CPT, ATP luminescence, 48 h | hit rate 15% among 420,000 | AID 686978, 2013 | Potency, µM (series often up to 46.2 µM), inactives show top-dose activity change, negative = growth inhibition, most hits filed as inhibitors; also: potency is read from the fitted curve at half-maximal effect; nearly all actives have a fitted effect of over 55% in size
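Stably hTDP1-transfected Tdp1-null chicken DT40 cells were treated with library compounds minus camptothecin and grown for at least 48 hr at 37 °C, after which cellular ATP was quantified by luminescence.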
IL-1B inflam inh: inhibitors of inflammasome signaling (IL-1 beta secretion); THP-1 LPS/ATP IL-1B secretion, AlphaLISA, 16 h; active compounds read low; activity change, % at 57.5 µM; hit rate 4.7% among 360,000; AID 743279; in the data active = activity change below about -50%; inconclusive = mostly about -30% to -49%
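Secreted IL-1B measured by AlphaLISA bead assay after 16 h compound exposure of THP-1 cells; compounds (final up to 57.5 uM) added 1 h before LPS (250 ng/mL) and ATP (1.25 mM) stimulation; lower signal means less secretion.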
HT1080 IDH1KD tx: toxicity to HT-1080 IDH1 knockdown cells (counter line); HT-1080 IDH1 knockdown viability, ATP luminescence, 48 h; Potency, µM (doses to about 46.1 µM), for the others: at the highest dose activity, negative = toxicity, actives largely listed as cytotoxic; hit rate 2% among 360,000; AID 686971;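 also: potency is read from the fitted curve at half-maximal effect; 0% = DMSO wells and -100% = cell-free medium wells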
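Knockdown cells (IDH1KD HT-1080) received compounds 2 h after plating at 750 cells/well and were kept 48 h at 37 °C in 5% FBS RPMI. A CellTiter-Glo luminescence read gave % activity for curve fitting.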
DT40 TDP1 CPT: DT40-hTDP1 cell growth loss with CPT; chicken DT40 Tdp1-/-;hTDP1 cells + 20 nM CPT, ATP luminescence, 48 h; Potency, µM (titrated, usually from 46.2 µM), for the others: at the top dose activity change, negative = growth inhibition, hits mostly inhibitors; hit rate 12% among 420,000; also: potency is read from the fitted curve at half-maximal effect; nearly all actives have a fitted effect of over 55% in size
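Chicken DT40 Tdp1-/- cells complemented with human TDP1, 400 cells/well, exposed to compounds plus 20 nM camptothecin for at least 48 h at 37 C; viability read as ATP content by CellTiter-Glo luminescence.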
HT1080NT lethal: kills 2HG-producing HT-1080-NT fibrosarcoma cells; Potency, µM (titrated, usually from 46.1 µM), inactives show at the highest dose activity, negative = less viability, usual class: cytotoxic; HT-1080-NT fibrosarcoma viability, CellTiter-Glo ATP luminescence, 48 h; hit rate 1.6% among 360,000;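 also: NT is the 2HG producing partner of a matched IDH1 knockdown line; potency is read from the fitted curve at half-maximal effect; 0% = DMSO-treated cells and -100% = media-only wells without cells; nearly all actives have a fitted effect of over 55% in size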
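Luminescent CellTiter-Glo readout after 48 hours of compound exposure at 37 degrees C defined viability of HT-1080-NT cells. Activity was normalized to DMSO wells and cell-free media wells; concentration-response curves were fitted and assigned curve classes.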
* = called active by the depositor; ? = inconclusive; nt = no result shown; [ ] = dose if it differs, or a comment. Unless noted, calls follow the shape of the dose curve; as a rule, active = well fitted curve in the direction sought with a large enough effect; inconclusive = small, poorly fitted or top-dose-only effect, or another doubt; inactive = no such curve, though single readings can be large; an effect the other way counts as inactive or inconclusive. Unless noted, % is scaled to controls: 0 for no effect and ±100 for the full control effect.

SMILES	TDP1 cell noCPT	IL-1B inflam inh	HT1080 IDH1KD tx	DT40 TDP1 CPT	HT1080NT lethal
C[C@@H]1CN([C@H](C)CO)C(=O)CCCn2nncc2CO[C@H]1CN(C)Cc1ccc(Oc2ccccc2)cc1	?	19	-1%	?	1%
COc1ccc(C(=O)C2CCCN(Cc3ccc4c(c3)OCCO4)C2)cc1F (configuration not stated)	-21%	-5	-6%	?	-11%
COc1cc(C(=O)N(C)C2CCCCC2)cc(OC)c1OC	?	16	0%	?	-8%
O=C(C1CCCCC1)N(Cc1nc2sc3c(c2c(=O)[nH]1)CCCC3)Cc1cccs1	13µM*	14	?	?	?
Cc1[nH]n(-c2ncc(-c3ccccc3)s2)c(=O)c1C(c1ccc(Br)cc1)C(C#N)C#N (configuration not stated)	?	-64*	-8%	?	1%
CCCCCCCCCCCCN1[C@@H](CC(=O)OC)c2cc(C(F)(F)F)ccc2S1(=O)=O	13µM*	38	7%	?	6%
COC(=O)[C@@]12CCCN1[C@H](c1ccc(-c3ccc(Cl)c(Cl)c3)c(OC)c1)[C@H]1C(=O)N(C)C(=O)[C@H]12	23µM*	?	-29%	13µM*	?
COc1ccc(/C=C/c2nc3ccccc3n2Cc2ccccc2OC)cc1	8.2µM*	-201*	16µM*	7.3µM*	16µM*
CCN(C[C@H]1N[C@@](Cc2ccccc2)(C(=O)OC)[C@H]2C(=O)N(Cc3ccccc3)C(=O)[C@@H]12)C(=O)Nc1ccc(Cl)cc1	18µM*	-13	?	?	?
Cc1cc(Cl)ccc1C(O)c1ncc(-c2ccccc2Cl)[nH]1 (configuration not stated)	?	-5	?	21µM*	?
CCN1CCSc2ccc(C(=O)NCc3ccccc3C)cc21	?	?	-2%	?	21%
O=C(NC(=S)Nc1ccc(CN2CCOCC2)cc1)c1ccc([N+](=O)[O-])cc1Cl	26µM*	1	-2%	1%	-9%
O=C(COC(=O)c1cc(S(=O)(=O)N2CCOCC2)c(Cl)cc1Cl)NC1CC1	3%	-97*	-9%	3%	-5%
COc1ccc(C2C=C(c3ccccc3)Nc3nc(NS(=O)(=O)c4ccc(Cl)cc4)nn32)cc1 (configuration not stated)	16µM*	nt	nt	?	nt
Cn1c(=O)c2cc(NC(=O)Cc3cccc4ccccc34)ccc2n1-c1ccccc1	21µM*	30	?	16µM*	?
CN(Cc1ccccc1)C(=O)COC(=O)c1ccc(Cl)cc1N	?	1	2%	10µM*	-9%
O=C(C[n+]1cccc(Br)c1)c1ccc(Br)cc1	-4%	nt	nt	-9%	nt
CN(C)S(=O)(=O)c1ccc(NC(=O)CCNC(=O)c2ccco2)cc1	-5%	-6	0%	0%	6%
CC(C)c1cnc2c(c1SCc1ccc([N+](=O)[O-])cc1)c(=O)n(C)c(=O)n2C	8.2µM*	nt	nt	?	nt
CNc1ccccc1C(C)(C)c1cc(C)[nH]n1	?	6	-10%	16µM*	-1%
CC(C)Cc1nnc(NC(=O)CN2C(=O)c3ccccc3C2=O)s1	-21%	29	1%	2%	9%
CC[C@@H](C(=O)n1nc(C)cc1C)[C@H](NS(=O)(=O)c1ccc(C)cc1)c1ccccc1	21µM*	5	-30%	?	-25%
CCOc1ccccc1CNC(=O)CCc1c(C)nn(-c2ccc(N3CCCC3)nn2)c1C	21µM*	nt	nt	?	nt
COc1cc(CN2CCCCCC2)cc(OC)c1O	3%	-1	-2%	-9%	-12%
COc1ccc(CNC(=O)C2=C(C)C(=O)OC23CCCCC3)cc1	-13%	nt	nt	-2%	nt
SMILES	TDP1 cell noCPT	IL-1B inflam inh	HT1080 IDH1KD tx	DT40 TDP1 CPT	HT1080NT lethal
CC(C)c1cnc2c(c1SCC(=O)c1ccc(Cl)cc1)c(=O)n(C)c(=O)n2C	23µM*	nt	nt	18µM*	nt
O=[N+]([O-])c1cc(Cl)ccc1Sc1ccccn1	-3%	-7	-18%	-1%	5%
O=C(COC(=O)c1ncc(Cl)c(Cl)c1Cl)Nc1cccnc1Cl	7%	-56*	-5%	-12%	-6%
COCCNC(=O)c1nn(-c2ccc(Cl)cc2)nc1CO	2%	nt	nt	-15%	nt
COc1ccc(CCN2C(=O)C3C4CC(C5C(C(N)=O)=NOC45)C3C2=O)cc1OC (configuration not stated)	-16%	0	17%	-5%	16%
CCOc1ccc(C(=O)Nc2cccc(C(=O)O)c2)cc1Cl	?	-9	19%	-12%	13%
Cc1ccccc1NC(=O)c1cccc(NC(=O)c2ccco2)c1	-2%	-16	10%	2%	8%
COC(=O)c1sccc1S(=O)(=O)N1CCN(c2ccc(C)cc2C)CC1	23µM*	nt	nt	?	nt
CS(=O)(=O)c1cccc(C(=O)Nc2cccc(-c3nc4ccccc4[nH]3)c2)c1	?	0	?	?	?
COc1cc(/C=C/C(=O)N2CCC=CC2=O)cc(OC)c1OC	1.8µM*	-103*	4.1µM*	2.1µM*	5.8µM*
CCC(Sc1nc(C)cc(C)n1)C(=O)NC1=NN=C(c2ccc(C)cc2)CS1 (configuration not stated)	?	-14	?	?	?
COc1ccc(-c2csc(NC(=O)CCNC(=O)c3ccco3)n2)cc1OC	16µM*	-18	-11%	?	8%
Cc1nn(-c2cccc(C(F)(F)F)c2)c(=O)c2noc(C)c12	-8%	-17	19%	6%	?
COc1ccc2[nH]c3c(c2c1)CCN1C(=O)C(CC(=O)NC/C=C(\C)CCC=C(C)C)C[C@H](C(=O)N2CCOCC2)[C@@]31CCC1CCCC1 (some centres not stated)	21µM*	12	12%	15µM*	3%
COc1ccc(-n2ccnc2SCC(=O)NC2CCCC2)c(OC)c1	-30%	-5	2%	?	-4%
O=C(NCC1CCCO1)/C(=C/c1ccccc1F)NC(=O)c1ccccc1 (configuration not stated)	-4%	-8	3%	5%	13%
CN(C)c1ccc(C2CNC(c3ccc(Cl)c([N+](=O)[O-])c3)c3[nH]c4ccccc4c32)cc1 (configuration not stated)	18µM*	-25	-23%	23µM*	-7%
CC(=O)C1=CCC(c2ccccc2)N(S(=O)(=O)c2cccc(C)c2)C1 (configuration not stated)	13µM*	-17	-27%	16µM*	?
O=C(NCCC1=CCCCC1)c1cc(S(=O)(=O)N2CCCCC2)ccc1Cl	?	7	-17%	?	-17%

Screening results deposited in PubChem BioAssay by National Center for Advancing Translational Sciences (NCATS).
